From PubChem BioAssay (NCATS)
Records with an inconclusive call do not appear. Calls of active or inactive are those of the source. Calls follow the shape of the dose curve; as a rule, active = well fitted curve in the direction sought with a large enough effect; inconclusive = small, poorly fitted or top-dose-only effect, or another doubt; inactive = no such curve, though single readings can be large; an effect the other way counts as inactive or inconclusive.

Columns and labels:
[1] = biological target: Cellular tumor antigen p53 (Homo sapiens) (UniProt P04637); experiment: Primary qHTS for small molecule compounds that upregulate eGFP-tagged delta133p53alpha (in N-terminal) cells. (AID 2060322); conditions: NCI-H358 eGFP-delta133p53alpha fluorescence, 24 h; activation: active compounds read high;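 also: cells pre-induced with doxycycline then dosed without doxycycline; 0% = DMSO vehicle and 100% = reference activator; nearly all actives have a fitted effect of over 75% in size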
How it was run: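 NCI-H358 cells pre-induced 24 h with 10 ng/ml doxycycline for eGFP-delta133p53alpha, plated dox-free and exposed 24 h at 37C to titrated compounds. Fixed, Hoechst-stained; gated GFP peak intensity by laser scanning cytometry, normalized to DMSO (0%) and 57.5 uM 5-azacytidine (100%).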

[2] = biological target: Aldehyde dehydrogenase, mitochondrial (Homo sapiens) (UniProt P05091); experiment: qHTS for Inhibitors of the Aldehyde Dehydrogenase Family (ALDH2) Primary screen (AID 2061308); conditions: ALDH2 enzyme inhibition qHTS, 1536-well; series mostly up to 56 µM;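 also: plate controls were vehicle for no effect and reference inhibitor for full effect; nearly all actives have a fitted effect of over 55% in size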
[3] = biological target: Retinaldehyde dehydrogenase 3 (Homo sapiens) (UniProt P47895); experiment: qHTS for Inhibitors of the Aldehyde Dehydrogenase Family (ALDH1A3) Primary screen (AID 2061315); conditions: ALDH inhibition qHTS; series mostly up to 56 µM;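 also: plate controls were DMSO vehicle for no effect and reference inhibitor for full effect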

Sequence of Cellular tumor antigen p53 (Homo sapiens) (P04637 whole entry, looked up): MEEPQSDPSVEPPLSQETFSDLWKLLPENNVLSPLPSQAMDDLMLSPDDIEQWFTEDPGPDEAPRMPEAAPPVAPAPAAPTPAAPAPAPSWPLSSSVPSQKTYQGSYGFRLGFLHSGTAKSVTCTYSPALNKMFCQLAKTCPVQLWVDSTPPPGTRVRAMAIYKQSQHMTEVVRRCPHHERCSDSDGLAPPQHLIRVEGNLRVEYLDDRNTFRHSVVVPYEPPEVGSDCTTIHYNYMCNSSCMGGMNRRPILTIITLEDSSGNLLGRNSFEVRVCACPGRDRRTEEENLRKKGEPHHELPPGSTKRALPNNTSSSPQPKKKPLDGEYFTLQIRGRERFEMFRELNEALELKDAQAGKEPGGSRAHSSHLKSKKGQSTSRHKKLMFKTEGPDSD

O=C1COC2(CCN(S(=O)(=O)c3ccc(-c4ccc5cccnc5c4)cc3)CC2)CN1C1CC1
inactive: activation [1] -15.7% | Potency [2] | Potency [3]

C=CCc1ccc(O[C@@H]2O[C@H](CO)[C@@H](O)[C@H](O)[C@H]2O)c(O[C@@H]2O[C@H](CO)[C@@H](O)[C@H](O)[C@H]2O)c1
inactive: activation [1] -13.7% | Potency [2] | Potency [3]

CC(O)C/C=C/C=C/C(=O)OC1C=C2COC(=O)C2(O)C2(C)CCCC(C)(C)C12 (configuration not stated)
inactive: activation [1] 5.34% | Potency [2] | Potency [3]

C=C1CC[C@H]2[C@@](C)(CCC[C@@]2(C)C(=O)O)[C@@H]1CCC(C)CCO (some centres not stated)
inactive: activation [1] 9.16% | Potency [2] | Potency [3]

CC1(C)CC[C@]2(C(=O)O[C@@H]3O[C@H](CO)[C@@H](O)[C@H](O)[C@H]3O)CC[C@]3(C)C(=CCC4[C@@]5(C)C[C@@H](O)[C@H](O)C(CO)(CO)C5CC[C@]43C)C2[C@@H]1O (some centres not stated)
inactive: activation [1] -15.3% | Potency [2] | Potency [3]

COC1C(O)C(OC2CCC3(C)C(CCC45CCC6C7(COC(=O)C7)OC4(O)C6(C)CCC35)C2)OC(C)C1OC1OC(CO)C(OC2OC(CO)C(O)C(O)C2O)C(O)C1O (configuration not stated)
inactive: activation [1] 1.53% | Potency [2] | Potency [3]

O=C(O)c1ccc(O)c2ncc(N3CCCN(CCc4cccc5ccccc45)CC3)cc12
inactive: activation [1] 21.2% | Potency [2] | Potency [3]

O=C1NC2CCc3nc4ccccc4c(=O)n3C2=Nc2ccccc21 (configuration not stated)
inactive: activation [1] -8.93% | Potency [2] | Potency [3]

COc1ccc(C2(O)c3ccccc3NC(=O)C2OC)cc1 (configuration not stated)
inactive: activation [1] -2.29% | Potency [2] | Potency [3]
